The values that follow come from PubChem BioAssay (NCATS).

Records with an inconclusive call do not appear. Activity calls are given as the source filed them. Unless noted, calls follow the shape of the dose curve; as a rule, active = well fitted curve in the direction sought with a large enough effect; inconclusive = small, poorly fitted or top-dose-only effect, or another doubt; inactive = no such curve, though single readings can be large; an effect the other way counts as inactive or inconclusive.

Assay [1] deals with DNA repair nuclease/redox regulator APEX1 (Homo sapiens) (UniProt P27695). Briefly: qHTS Validation Assay for Inhibitors of the Human Apurinic/apyrimidinic Endonuclease 1 (APE1) (AID 1705;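 also: TAMRA fluorescence gain over two minutes as APE1 cuts a quenched THF abasic duplex; series mostly up to about 57 µM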). The essentials:
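Fluorogenic double-stranded THF abasic-site substrate (5'-TAMRA/3'-BHQ-2), 50 nM final. Enzyme preincubated with compound 15 min at room temperature, then substrate added. Kinetic fluorescence (ex 525/em 598 nm) read three times at 60 s intervals; activity taken as third-minus-first read difference.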
Background: Quantitative high-throughput screening tests each substance at several concentrations.

Assay [2] in a line: Counterscreen for APE1 Inhibitors: Fluorescent Dye Displacement Validation Assay (AID 1707). An outline of the steps:
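Thiazole Orange displacement from dsDNA: 250 nM ThO with 50 nM TAMRA-labelled abasic-site (tetrahydrofuran) duplex in 50 mM Tris-HCl pH7.5, 50mM NaCl, 2 mM MgCl2, 0.01% Tween-20. Loss of endpoint fluorescence (ex 480 nm, em 540 nm) flags DNA binders.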

Assay [3] has as its target Endonuclease 4 (Escherichia coli (strain K12)) (UniProt P0A6C1). Briefly: Counterscreen for APE1 Inhibitors: qHTS Validation Assay for Inhibitors of Endonuclease IV (AID 1708). The essentials: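 2 nM enzyme was preincubated with compounds for 15 min at room temperature in 50 mM Tris-HCl pH 7.5, 50 mM NaCl, 2 mM MgCl2, 1 mM DTT, 0.01% Tween-20. 50 nM THF-abasic TAMRA/BHQ-2 duplex substrate started the reaction.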
(The purpose of a counterscreen is to sort out artefacts and off-target activity.)

Assay [4] is described as follows: qHTS for differential inhibitors of proliferation of Plasmodium falciparum line 7G8 (AID 1815).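 Also: parasite growth measured after three days of incubation.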 Also: potency is read from the fitted curve at half-maximal effect.
Assay [5] is described as follows: qHTS for differential inhibitors of proliferation of Plasmodium falciparum line GB4 (AID 1816).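 Also: parasite growth measured after 72 h incubation.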 Also: potency is read from the fitted curve at half-maximal effect. Particulars: Potency: Plasmodium falciparum GB4 proliferation inhibition.
The nature of assay [6]: qHTS for differential inhibitors of proliferation of Plasmodium falciparum line 3D7 (AID 1876). Also: potency is read from the fitted curve at half-maximal effect.
The nature of assay [7]: qHTS for differential inhibitors of proliferation of Plasmodium falciparum line D10 (AID 1877).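 Also: parasites grown with compound for 72 h before DNA staining.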 Also: potency is read from the fitted curve at half-maximal effect.
A short description of assay [8]: qHTS for differential inhibitors of proliferation of Plasmodium falciparum line Dd2 (AID 1882). Also: nearly all actives have a fitted effect of over 65% in size. Also: potency is read from the fitted curve at half-maximal effect. Particulars: Potency: Plasmodium falciparum Dd2 proliferation inhibition. An outline of the steps:
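SYBR Green I DNA fluorescence read-out, ex 485/em 535 nm. Signals were normalized to 0.29 uM artemisinin and DMSO wells, then corrected using vehicle-only plates flanking each stack. Parasite growth ran 72 h in erythrocytes before lysis.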

Assay [9] in a line: qHTS for differential inhibitors of proliferation of Plasmodium falciparum line HB3 (AID 1886).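 Also: parasites grown with compound for 72 h before SYBR Green readout.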 Also: potency is read from the fitted curve at half-maximal effect. The settings on record: Potency: Plasmodium falciparum HB3 proliferation inhibition.
Assay [10] has as its target Ferritin light chain (Equus caballus) (UniProt P02791). Nature of the assay: qHTS Validation Assay for Identification of Novel General Anesthetics (AID 2323). Also: series mostly up to about 77 µM. The essentials:
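Horse-spleen apoferritin (10 uM) in PBS with 50% saturated 1-aminoanthracene; compounds pin-transferred, 10 min at room temperature. Fluorescence read at 380/535 nm, normalized to free 1-AMA and 1-AMA/apoferritin values; four-parameter Hill fit.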

Assay [11] addresses ATP-dependent DNA helicase Q1 (Homo sapiens) (UniProt P46063). Nature of the assay: qHTS Validation Assay for Inhibitors of RecQ-Like Dna Helicase 1 (RECQ1) (AID 2353). The essentials: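 50 nM RECQ1T1 preincubated 15 min with compound in Tris pH 8.0 buffer with MgCl2, DTT, Tween-20 and 2.5 ug/ml poly(dI-dC); started with 200 nM TAMRA/BHQ-2 forked duplex and 2 mM ATP. Unwinding read as fluorescence (525/598 nm), two reads 2 h apart.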

Assay [12] has as its target RecQ-like DNA helicase BLM (Homo sapiens) (UniProt P54132). Briefly: qHTS Validation Assay for Inhibitors of Bloom's syndrome helicase (BLM) (AID 2364). An outline of the steps:
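BLM 50 nM in 25 mM Tris-HCl pH 8.0, 5 mM NaCl, 2 mM MgCl2, 1 mM DTT, 0.01% Tween-20, 2.5 ug/ml poly(dI-dC); 15 min cpd preinc, RT. Start: 200 nM forked DNA + 2 mM ATP (final). TAMRA read, 2 reads 2 h apart.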

Assay [13] in a line: Cytometric Cell-Based qHTS for Inhibitors of the mTORC1 Signaling Pathway in MEF (Tsc2-/-, p53-/-) Cells (AID 2660).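 Also: percent of cells above a phospho-rpS6 to PI ratio cutoff in each well; series mostly up to about 38 µM.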 The essentials: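 Readout: Alexa-488 phospho-rpS6 (Ser235/236) intensity divided by PI intensity, thresholded against 7.5 nM rapamycin wells and reported as % positive cells. PI cell count served as the viability measure. Compound exposure was 24 hrs at 37 degree Celsius.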

Assay [14] is described as follows: High Content Imaging Cell-Based qHTS for Inhibitors of the mTORC1 Signaling Pathway in MEF (Tsc2-/-, p53-/-) Cells (AID 2666).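 Also: percent of cells scored positive for phospho-rpS6 Ser235/236 immunostaining by imaging.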 Also: potency is read from the fitted curve at half-maximal effect. The essentials: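 Read-out: % positive cells per well, with thresholds from highest- and lowest-signal wells, based on phospho-rpS6 (Ser235/236) intensity normalized to Hoechst nuclear stain. Cells: Tsc2-/-, p53-/- MEFs carrying empty vector; compound 24 hrs, 37 degree Celsius.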

The nature of assay [15]: High Content Imaging Cell-Based qHTS for Inhibitors of the mTORC1 Signaling Pathway in MEF Cells (AID 2667). Also: potency is read from the fitted curve at half-maximal effect. The essentials:
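MEF (Tsc2-/-, p53-/-, WT Tsc2 re-expressed); cpd 24 h, 37 °C; PFA fix; Alexa-488 anti-p-rpS6 Ser235/236, PI, Hoechst; IN Cell imaging; Hoechst/Alexa-488 intensity ratio; % active cells, thresholds set from rapamycin and DMSO wells.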

Assay [16] can be described thus: qHTS for differential inhibitors of proliferation of Plasmodium falciparum line W2 (AID 1883).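 Also: parasites grown with compound for 72 h before lysis and staining.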 Also: potency is read from the fitted curve at half-maximal effect. The settings on record: Potency: Plasmodium falciparum W2 proliferation inhibition.
Assay [17] in a line: qHTS Assay for Modulators of Human Peripheral Myelin Protein 22 (PMP22) Expression/Activity (AID 1967; active = well fitted curve in the direction sought with a large enough effect in the signal ratio; the % refers to the signal ratio). The essentials: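 Mouse MSC80 Schwann cells carrying Pmp22 promoter–green click beetle luciferase plus EF-alpha–red luciferase control, dosed 24 h at 37 °C. Dual-filter luminescence, overlap-corrected; %Activity from green/red ratio normalised to untreated cells, concentration-response curves fitted.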

RecQ-like DNA helicase BLM (Homo sapiens), sequence (P54132 whole entry, looked up): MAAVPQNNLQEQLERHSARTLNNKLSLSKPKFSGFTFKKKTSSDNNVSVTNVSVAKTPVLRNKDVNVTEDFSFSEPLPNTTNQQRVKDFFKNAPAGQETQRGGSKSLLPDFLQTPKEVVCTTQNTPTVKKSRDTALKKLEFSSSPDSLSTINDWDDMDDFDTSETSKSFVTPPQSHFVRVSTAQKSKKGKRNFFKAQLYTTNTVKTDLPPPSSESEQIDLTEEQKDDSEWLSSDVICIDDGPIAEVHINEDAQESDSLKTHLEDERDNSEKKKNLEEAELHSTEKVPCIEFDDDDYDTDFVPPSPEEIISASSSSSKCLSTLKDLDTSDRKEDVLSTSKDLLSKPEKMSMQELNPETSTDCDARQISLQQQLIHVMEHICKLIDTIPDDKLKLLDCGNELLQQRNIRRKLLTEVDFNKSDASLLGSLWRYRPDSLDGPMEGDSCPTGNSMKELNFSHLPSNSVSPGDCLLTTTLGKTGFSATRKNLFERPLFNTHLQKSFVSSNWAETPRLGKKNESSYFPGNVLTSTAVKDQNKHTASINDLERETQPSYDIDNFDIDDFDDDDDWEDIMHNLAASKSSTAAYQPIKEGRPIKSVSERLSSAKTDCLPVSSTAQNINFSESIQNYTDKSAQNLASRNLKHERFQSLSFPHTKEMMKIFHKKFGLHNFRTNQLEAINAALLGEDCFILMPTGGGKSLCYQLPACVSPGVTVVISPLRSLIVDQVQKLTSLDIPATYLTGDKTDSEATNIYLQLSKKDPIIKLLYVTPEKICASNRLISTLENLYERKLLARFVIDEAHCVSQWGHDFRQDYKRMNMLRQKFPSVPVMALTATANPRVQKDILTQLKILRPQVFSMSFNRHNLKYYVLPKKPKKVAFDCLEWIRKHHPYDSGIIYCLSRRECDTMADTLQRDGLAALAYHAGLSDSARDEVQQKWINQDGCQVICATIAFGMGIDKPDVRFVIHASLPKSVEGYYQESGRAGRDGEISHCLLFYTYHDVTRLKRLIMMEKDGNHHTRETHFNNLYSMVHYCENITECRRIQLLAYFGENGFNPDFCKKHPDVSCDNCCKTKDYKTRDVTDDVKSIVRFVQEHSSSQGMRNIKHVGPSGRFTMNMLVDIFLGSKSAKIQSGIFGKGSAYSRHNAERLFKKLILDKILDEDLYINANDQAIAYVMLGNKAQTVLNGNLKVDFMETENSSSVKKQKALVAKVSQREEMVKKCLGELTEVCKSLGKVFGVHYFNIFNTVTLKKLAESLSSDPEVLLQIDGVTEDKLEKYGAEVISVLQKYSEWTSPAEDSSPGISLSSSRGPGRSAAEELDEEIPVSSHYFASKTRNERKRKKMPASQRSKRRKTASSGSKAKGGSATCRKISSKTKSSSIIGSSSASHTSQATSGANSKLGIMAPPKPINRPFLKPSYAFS
ATP-dependent DNA helicase Q1 (Homo sapiens), sequence (P46063 whole entry, looked up): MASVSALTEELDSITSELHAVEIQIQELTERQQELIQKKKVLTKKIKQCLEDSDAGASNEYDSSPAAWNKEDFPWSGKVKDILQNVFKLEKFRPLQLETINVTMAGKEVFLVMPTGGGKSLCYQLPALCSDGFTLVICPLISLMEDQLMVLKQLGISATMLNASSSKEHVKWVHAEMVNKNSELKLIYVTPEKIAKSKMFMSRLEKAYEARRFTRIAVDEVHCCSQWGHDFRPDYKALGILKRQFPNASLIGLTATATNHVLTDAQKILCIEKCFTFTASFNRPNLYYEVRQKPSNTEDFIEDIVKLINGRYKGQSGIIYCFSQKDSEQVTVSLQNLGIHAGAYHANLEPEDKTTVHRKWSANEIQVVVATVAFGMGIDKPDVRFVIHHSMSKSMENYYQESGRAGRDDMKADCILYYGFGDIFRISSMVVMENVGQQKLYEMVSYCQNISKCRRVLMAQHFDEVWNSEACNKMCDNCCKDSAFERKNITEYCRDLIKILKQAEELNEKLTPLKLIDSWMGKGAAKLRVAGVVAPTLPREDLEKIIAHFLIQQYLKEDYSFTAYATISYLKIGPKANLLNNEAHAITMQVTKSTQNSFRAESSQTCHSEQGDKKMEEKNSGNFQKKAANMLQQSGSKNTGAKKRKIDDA
DNA repair nuclease/redox regulator APEX1 (Homo sapiens), sequence (P27695 whole entry, looked up): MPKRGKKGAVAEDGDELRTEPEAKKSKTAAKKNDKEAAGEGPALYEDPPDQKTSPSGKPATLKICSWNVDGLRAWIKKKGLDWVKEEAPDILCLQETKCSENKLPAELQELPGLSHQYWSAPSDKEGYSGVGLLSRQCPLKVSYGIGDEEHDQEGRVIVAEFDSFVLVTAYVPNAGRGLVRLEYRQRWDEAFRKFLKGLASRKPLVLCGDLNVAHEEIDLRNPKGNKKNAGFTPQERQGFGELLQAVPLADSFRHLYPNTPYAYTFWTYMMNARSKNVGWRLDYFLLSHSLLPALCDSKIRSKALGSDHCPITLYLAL
Ferritin light chain (Equus caballus), sequence (P02791 2-175 limits assumed): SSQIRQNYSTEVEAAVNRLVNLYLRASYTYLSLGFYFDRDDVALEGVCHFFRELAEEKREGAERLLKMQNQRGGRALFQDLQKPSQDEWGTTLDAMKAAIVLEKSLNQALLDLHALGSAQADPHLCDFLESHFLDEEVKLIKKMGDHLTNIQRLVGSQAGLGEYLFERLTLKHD

For `CCOC(=O)c1ncn2c1[C@@H]1CCCN1C(=O)c1cc(OC)ccc1-2`, the Potency result in [1], in [2], in [3], in assay [5], in assay [6] and in assay [7] was “inactive” in each case. Further, the Potency result in assay [8], in assay [9], in assay [11], in [12], in [13] and in [14] was “inactive” each time. In [15], the Potency result is “inactive”. Further, the Potency in assay [4] was 7.94 µM (active). In addition, the outcome in [10] was inactive.

Turning to `CCCN(CCC)CCc1ccc(O)c(O)c1`, the Potency entry in assay [1], in assay [2], in [3], in [11], in assay [12] and in assay [13] was “inactive” in each case. The Potency entry in [14] and in [15] was “inactive” throughout. For the same compound, the Potency in assay [4] was 12.6 µM (active); in assay [5], 10 µM (active); in assay [7], 14.1 µM (active); in assay [16], 10 µM (active); in assay [9] it was 11.2 µM (active). Also, in [10], the compound was classed as inactive.

Turning to `C=CCN1C[C@@H](C)N([C@H](c2ccc(C(=O)N(CC)CC)cc2)c2cccc(OC)c2)C[C@@H]1C`, the Potency entry in assay [1], in assay [2], in assay [3], in assay [13], in assay [14] and in assay [15] was “inactive” throughout. The Potency in assay [4] is 2.82 µM (active); in assay [5] it was 3.98 µM (active); in [6] it was 3.16 µM (active); in assay [7], 7.08 µM (active); in assay [8] it was 8.91 µM (active); in assay [16], 3.16 µM (active). In addition, the Potency in assay [9] is 4.47 µM (active).

For `N[C@@H](Cn1oc(=O)[nH]c1=O)C(=O)O`, the Potency entry in assay [1], in assay [2], in [3], in assay [4], in assay [5] and in [6] was “inactive” in each case. For the same compound, the Potency entry in [7], in assay [8], in assay [16], in assay [9], in assay [13] and in assay [14] was “inactive” throughout. For the same compound, in assay [15], the Potency entry was “inactive”. The outcome in assay [17] and in [10] was inactive.

For the compound `Ic1ccccc1CNC1C2CCN(CC2)C1C(c1ccccc1)c1ccccc1` (configuration not stated), the Potency result in assay [1], in assay [2], in assay [3] and in [12] was “inactive” throughout. The Potency is 7.08 µM (active) in assay [4]; 5.01 µM (active) in [5]; 5.01 µM (active) in assay [6]; 11.2 µM (active) in assay [7]; 3.16 µM (active) in [8]; 1.41 µM (active) in assay [16]. The values for the Potency in assay [9], in assay [14] and in assay [15] were 11.2 µM (active), 16.5 µM (active) and 6.56 µM (active), respectively.

`CP(=O)(O)C1=CCNCC1`: the Potency entry in assay [1], in assay [2], in [3], in assay [4], in assay [5] and in assay [6] was “inactive” in each case. For the same compound, the Potency result in [7], in assay [8], in assay [16], in [9], in assay [11] and in assay [13] was “inactive” in each case. For the same compound, the Potency entry in [14] and in [15] was “inactive” throughout. For the same compound, in assay [10], the call was inactive.

On to `N[C@@]1(C(=O)O)CC[C@@H](C(=O)O)C1`, for which the Potency result in [1], in assay [2], in assay [3], in [4], in assay [5] and in [6] was “inactive” each time. The Potency entry in assay [7], in assay [8], in [16], in assay [9], in assay [14] and in [15] was “inactive” each time. For the same compound, the outcome in [17] and in assay [10] was inactive.

On to `CN(C(=O)Cc1ccc(Cl)c(Cl)c1)C(CN1CCCC1)c1cccc(OCC(=O)O)c1` (configuration not stated), for which the Potency result in assay [1], in assay [2], in [3], in assay [6], in assay [8] and in [9] was “inactive” in each case. The Potency entry in assay [11], in assay [12], in [13], in [14] and in [15] was “inactive” each time. Also, the Potency in assay [16] is 14.1 µM (active). Besides, in [10], the result was inactive.
